Compound activity: PubChem BioAssay, Buhrlage Lab, Dana-Farber Cancer Institute and Novartis Institutes for BioMedical Research (Cambridge, Mass)
USP8 block – blocks human USP8 ubiquitin-rhodamine cleavage; P40818; purified USP8, Ub-rhodamine cleavage fluorescence, 30 min; inhibition, % at 20 µM; 4.2% of 47,000 active; AID 1645853
USP10 block – blocks human USP10 ubiquitin-rhodamine cleavage; Q14694; purified USP10, Ub-rhodamine fluorescence, 60 min; inhibition, % at 20 µM; 1.1% of 47,000 active; AID 1645856
USP30 block – human USP30 deubiquitinase inhibition; inhibition, % at 25 µM; purified USP30, Ub-rhodamine cleavage fluorescence; 5.3% of 47,000 active
Target sequence (Q70CQ3 whole entry, looked up): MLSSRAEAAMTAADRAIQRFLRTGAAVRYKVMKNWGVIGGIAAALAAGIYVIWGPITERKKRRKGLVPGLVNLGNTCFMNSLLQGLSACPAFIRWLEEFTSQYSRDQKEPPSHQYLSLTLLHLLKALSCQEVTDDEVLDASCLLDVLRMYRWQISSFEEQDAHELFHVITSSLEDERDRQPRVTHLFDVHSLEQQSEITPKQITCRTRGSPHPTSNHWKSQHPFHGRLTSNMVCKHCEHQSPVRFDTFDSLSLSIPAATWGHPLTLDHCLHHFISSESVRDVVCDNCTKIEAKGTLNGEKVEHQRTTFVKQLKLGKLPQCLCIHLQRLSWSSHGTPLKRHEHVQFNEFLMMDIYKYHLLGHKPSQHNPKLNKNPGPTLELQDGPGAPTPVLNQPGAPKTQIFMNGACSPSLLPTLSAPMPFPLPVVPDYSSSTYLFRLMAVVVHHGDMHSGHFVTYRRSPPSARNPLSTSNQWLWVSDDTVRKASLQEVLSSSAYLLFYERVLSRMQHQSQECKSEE
USP17 block – human USP17-like deubiquitinase inhibition. A8MUK1. purified USP17, Ub-rhodamine cleavage fluorescence, 3 h. inhibition, % at 50 µM. 6.5% of 47,000 active
USP28 inh – inhibitors of human USP28 deubiquitinase; purified USP28, Ub-rhodamine cleavage fluorescence, 30 min; Q96RU2; inhibition, % at 25 µM; 3% of 47,000 active; AID 1645857
Numbers without * were called inactive; . = not tested or not shown. Rows were chosen to be rich in hits. Some 14% of all compounds tested hit in one or more screens of this group. Rule as the data show it: active = inhibition above about 30%; inactive = the rest.

SMILES	USP8 block	USP10 block	USP30 block	USP17 block	USP28 inh
CC(C)c1ccc(NC(=O)c2cc3ncc(Br)cn3n2)cc1	61*	26	-38	52*	-16
C=C(C)[C@@H]1CC[C@]2(C(=O)O)CC[C@]3(C)[C@H](CC[C@@H]4[C@@]5(C)CC[C@H](O)C(C)(C)[C@@H]5CC[C@]43C)[C@@H]12	19	28	15	31*	10
CCOC(=O)N1CCN(C(=O)c2cc(-c3ccc(OCC)cc3)n[nH]2)CC1	-29	3	14	-1	-5
COc1ccc(-c2cccc(C3CN(Cc4ncc[nH]4)CCO3)n2)cc1 (configuration not stated)	0	-2	.	6	.
CCN(Cc1ccccc1)S(=O)(=O)c1ccc(C(=O)Nc2ccc(S(N)(=O)=O)cc2)cc1	1	7	-3	33*	5
Cc1ccc(NC(=O)/C=C/c2cnn(C)c2)cc1C	10	0	-6	-1	9
COc1ccc(NS(=O)(=O)c2cc(NC(=O)CCC(=O)c3ccc(F)cc3)ccc2C)cc1	2	9	36*	-8	2
CC(C)(C)c1ccc(S(=O)(=O)N2CCc3nc[nH]c3C2)cc1	-3	2	4	0	0
O=C(CSc1nnnn1-c1ccccc1)N1CCN(c2ccccc2)CC1	-5	1	15	13	17
COCCNC(=O)c1ccc(-c2ccc(N3CCCCC3)nc2)cc1	4	9	31*	68*	23
COc1ccc2nc(C)cc(OCC(=O)Nc3cc(C)cc(C)c3)c2c1	-5	-5	20	36*	-11
COc1cccc(C(CC(=O)Nc2ccc(Cl)cc2)n2cccc2)c1 (configuration not stated)	-3	7	-23	3	-4
Cc1nn(C)c(C)c1CNc1nc(-c2ccncc2)nc2c1CCC2	0	0	0	0	2
CN1C(=O)c2ccccc2C(=O)[C@@]2(C)CN(Cc3cn[nH]c3-c3ccccc3)C[C@@H]12	-52	1	-5	-30	-22
CC(C)NC(=O)[C@H](Cc1ccccc1)NC(=O)N1CCn2c1nc1ccccc12	-5	-1	62*	33*	17
Cc1cc(C)n2ncc(C(=O)N3CCN(c4ncccn4)CC3)c2n1	-2	0	.	8	.
O=C1NCc2ccccc2CC12CCCN(Cc1cnc3ccccc3c1)C2 (configuration not stated)	-16	-2	14	-4	11
COc1ccc(C(=O)CSc2ccc3nnc(CCNC(=O)c4ccc(OC)cc4)n3n2)cc1	0	-2	43*	59*	14
O=C(Nc1c(C(=O)Nc2ccc3c(c2)OCO3)oc2ccccc12)c1cc2ccccc2o1	79*	6	-25	0	-6
O=C(CN1CCCCC1)Nc1nnc(-c2ccc([N+](=O)[O-])cc2)s1	-79	11	34*	38*	35*
Cc1cn2c(=O)cc(COc3cccc(C(F)(F)F)c3)nc2s1	-1	0	0	14	0
CCn1c(SCc2nc(N)c3ccccc3n2)nc2ccccc21	33*	-3	39*	54*	42*
Cc1cc(OCC(=O)Nc2ccc3c(c2)NC(=O)CO3)ccc1Cl	53*	45*	14	10	13
O=S(=O)(NC1CCc2ccccc21)c1ccc(-n2cnnn2)cc1 (configuration not stated)	11	6	39*	4	24
Cc1ccc(C)c(NC(=O)CSc2nnc(-c3ccccn3)n2Cc2ccco2)c1	13	4	62*	39*	6
SMILES	USP8 block	USP10 block	USP30 block	USP17 block	USP28 inh
O=C(c1cccc(Cl)c1)N1CCCn2nnc(CN3CCCCC3)c2C1	-219	-1	-2	-46	-8
O=C(CSc1cn(CC(=O)N2CCCCC2)c2ccccc12)Nc1ccc(Cl)cc1	-1	6	27	38*	7
COc1ccccc1C(=O)Nc1ccc(Cc2ccncc2)cc1	2	1	30	9	35*
Cn1cc(C2c3ccccc3C(=O)N2CC(=O)Nc2ccc(F)cc2)c2ccccc21 (configuration not stated)	11	3	-24	2	8
O=C(NCCCc1nc2ccccc2n1Cc1c(Cl)cccc1Cl)c1ccco1	17	5	11	74*	47*
Cc1c(C(=O)NCc2cccc(Br)c2)oc2c1-c1[nH]ncc1CC2	84*	-3	-29	62*	7
Cc1cc(C(=O)N2CC(C(=O)Nc3ccc4c(c3)OCCO4)C2)no1	-70	-3	-35	-23	5
COc1ccccc1-c1nc(-c2cn(-c3ccc(C)cc3)nn2)no1	4	2	11	62*	1
Cc1ccccc1CNC(=O)C1CCN(C2=NS(=O)(=O)c3ccccc32)CC1	18	-4	32*	12	6
